27 compounds from the supplement of paper PMC11150407 can be followed below.

The structures appear in SMILES notation. Out of some 3,000 compounds screened, about 45 (2%) showed an effect of 50% or more. The sample as a whole holds a higher share of strong results than the screen did.

For the test, the system named is MOLM1 and UCSD/AML1 (averaged). The test can be described thus: cell viability relative to DMSO control (POC); higher = less growth inhibition. As to conditions: 1 µM; 72 h. How it is done:
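Primary viability screen in the 3q26 EVI1-high AML cell lines MOLM1 and UCSD/AML1, compounds at 1 uM for 72 h. ATP CellTiter-Glo read-out given as percent viable over DMSO control (POC), averaged over duplicates. This mapping covers the TimTec NDL-3000 natural derivative library, whose compounds are identified by TimTec catalogue codes (ST...).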
In the case of `CCN(CC)c1ccc2cc(-c3ccccc3)c(=O)oc2c1`, the cell viability (as a rule, a read-out of living cells in per cent, often relative to untreated cells) is 96.9%. Consider `Cc1ncnc2nc[nH]c12`, for which the cell viability is 3.11%. As for `Cc1cc(C)c(NC(=O)Cn2c(=O)cc(C(=O)N3CCc4ccccc4C3)c3ccccc32)c(C)c1`, the cell viability was determined as 100%. Next, `Cc1ccc(OCCSc2ncnc3nc[nH]c23)cc1`: 92.7%; `CCOc1cc2c(cc1OCC)C(c1cccc(F)c1F)NCC2` (configuration not stated): 86.1%; `CCOC(=O)CCc1n[nH]c(=O)[nH]c1=O`: 88.1%. As for `COc1cc(C(=O)Nc2ccc(C(=O)c3cccs3)cc2)cc(OC)c1OC`, the figure is 99.7%; as for `Cc1cc2c(c(O)c1-c1c(C)cc3c(c1O)/C(=C/Nc1c(C)n(C)n(-c4ccccc4)c1=O)C(=O)C(O)=C3C(C)C)/C(=C/Nc1c(C)n(C)n(-c3ccccc3)c1=O)C(=O)C(O)=C2C(C)C`, 84.6%; as for `COc1ccc(C(=O)CC2(O)C(=O)N(Cc3cccc4ccccc34)c3ccccc32)cc1OC` (configuration not stated), 97.5%. For `CCOC(=O)CC[C@@H](C)[C@H]1CC[C@H]2[C@@H]3CC[C@@H]4C[C@H](O)CC[C@]4(C)[C@H]3C[C@H](O)[C@]12C`, the cell viability was determined as 86%.

For the compound `COCCN1C(=O)/C(=C\c2cc(OC)c(OC)c(OC)c2)C(C(=O)OC)=C1C`, the cell viability was determined as 101%. Take `Cc1ccc2occ(C)c(=O)c2c1`: the cell viability was determined as 98.5%. For the compound `N#CC1=C(N)Oc2cc(O)ccc2C1c1cccc([N+](=O)[O-])c1` (configuration not stated), the cell viability was determined as 101%. With `CC(=O)OCC1OC(OC(C)=O)C(OC(C)=O)C(OC(C)=O)C1OC(C)=O` (configuration not stated), the cell viability was determined as 109%. As for `Nc1nc2ncc(CNc3ccc(C(=O)N[C@H](CCC(=O)O)C(=O)O)cc3)nc2c(=O)[nH]1`, the cell viability was 102%. Regarding `COc1cc(C(=O)N2CCN(C(=O)c3cccc(Cl)c3)CC2)cc(OC)c1OC`, the cell viability came out at 102%. On to `O=c1[nH]c(=O)n(C2CC(O)C(CO)O2)cc1C(F)(F)F` (configuration not stated), for which the cell viability turned out to be 29.6%. Take `O=C(/C=C/c1cccc(NC(=O)c2ccc(Br)cc2)c1)c1cccc(NC(=O)c2ccc(Br)cc2)c1`: the cell viability worked out at 1.83%.

With `COc1cc(C(=O)NCC(C)NC(=O)c2cc(OC)c(OC)c(OC)c2)cc(OC)c1OC` (configuration not stated), the cell viability is 99.3%.

`COc1ccc(/C=C/C(=O)c2ccccc2)cc1COc1ccc([N+](=O)[O-])cc1`: the cell viability was determined as 101%.

As to `CC(=O)/C=C(\C)NC(C)C(=O)O` (configuration not stated), the cell viability worked out at 102%.

As to `CCOc1ccc2oc(=O)cc(CN3CCN(CC(=O)Nc4cc(F)ccc4F)CC3)c2c1`, the cell viability was 98.5%. Regarding `CC(C)(C)c1ccc(C(=O)NCC(=O)O)cc1`, the cell viability turned out to be 95.9%. As to `COc1cc(/C=N/NC(=O)CCC(=O)Nc2ccccc2C)cc(OC)c1OC`, the cell viability was 91.6%. As to `COc1ccc(C2c3[nH]c4ccccc4c3CCN2CC(=O)Nc2ccc(C)cc2)cc1` (configuration not stated), the cell viability was 87.2%. Take `CCOC(=O)c1ccc2[nH]c(-c3ccccc3)cc(=O)c2c1`: the cell viability was determined as 7.45%. As for `COc1ccc2c(=O)c(O)c(-c3ccccc3)oc2c1`, the figure is 62.7%.
